Assay results: PubChem BioAssay (NCATS)
Inconclusive results are not listed. Where a call stands in place of a potency, no number is given. Calls of active or inactive are those of the source. The call rests on the fitted dose curve; in most records, active means well fitted curve in the direction sought with a large enough effect; inconclusive means small, poorly fitted or top-dose-only effect, or another doubt; inactive means no such curve, though single readings can be large; an effect the other way counts as inactive or inconclusive.

Assays:
[1] = tested on: C33A; assay: Primary qHTS to identify gynecologic anti-cancer compounds using libraries of approved drugs and bioactive compounds (AID 1345084); conditions: Gynecologic cancer cell panel viability, ATPlite luminescence, 48 h; series mostly up to 57.5 µM; further: nearly all actives have a fitted effect of over 55% in size
In short: (§1)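 Cells, 1,000 per well, were allowed to settle for 16 h at 37 C before compound addition. Five concentrations were tested for 48 h, and viability was read by ATPlite luminescence after 15 min at room temperature.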

[2] = tested on: CAOV3; assay: as above; conditions: Gynecologic cancer cell panel viability, ATPlite luminescence, 48 h; series mostly up to 57.5 µM
In short: as §1

[3] = tested on: CASKI; assay: as above; conditions: Gynecologic cancer cell panel viability, ATPlite luminescence, 48 h; series mostly up to 57.5 µM
In short: as §1

[4] = tested on: HeLa; assay: as above; conditions: Gynecologic cancer cell panel viability, ATPlite luminescence, 48 h; series mostly up to 57.5 µM
In short: as §1

[5] = tested on: Hek293T; assay: as above; conditions: Gynecologic cancer cell panel viability, ATPlite luminescence, 48 h, control line for the selectivity index; series mostly up to 57.5 µM
In short: as §1

[6] = tested on: JEG-3; assay: as above; conditions: Gynecologic cancer cell panel viability, ATPlite luminescence, 48 h; series mostly up to 57.5 µM
In short: as §1

[7] = tested on: OV90; assay: as above; conditions: Gynecologic cancer cell panel viability, ATPlite luminescence, 48 h; series mostly up to 57.5 µM
In short: as §1

[8] = tested on: PA-1; assay: as above; conditions: Gynecologic cancer cell panel viability, ATPlite luminescence, 48 h; series mostly up to 57.5 µM
In short: as §1

[9] = tested on: WaGa; assay: qHTS assay to identify novel small-molecules to repurpose for Merkel cell carcinoma treatment (AID 1296009); conditions: MCC and control cell lines, CellTiter-Glo viability, 72 h; series mostly up to 46 µM; further: nearly all actives have a fitted effect of over 60% in size
In short: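 Dose-response viability screen; 72 hr exposure at 37 degree celsius; CellTiter-Glo added, 10 min room temperature, luminescence read; RLUs scaled between no-cell and DMSO wells.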

[10] = tested on: Es-2; assay: Primary qHTS to identify gynecologic anti-cancer compounds using libraries of approved drugs and bioactive compounds (AID 1345084); conditions: Gynecologic cancer cell panel viability, ATPlite luminescence, 48 h; series mostly up to 57.5 µM; further: nearly all actives have a fitted effect of over 55% in size
In short: as §1
Potency means the concentration at half of the fitted maximal effect.

## Nc1ccc([N+](=O)[O-])cc1
[1]
  Potency: inactive
[2]
  Potency: inactive
[3]
  Potency: inactive
[4]
  Potency: inactive
[5]
  Potency: inactive
[6]
  Potency: inactive
[7]
  Potency: inactive
[8]
  Potency: inactive

## CC(Cc1ccc(O)cc1)NCC(O)c1cc(O)cc(O)c1 (centres undefined)
[9]
  Potency: inactive
[2]
  Potency: inactive
[3]
  Potency: inactive
[10]
  Potency: inactive
[4]
  Potency: inactive
[5]
  Potency: inactive
[6]
  Potency: inactive
[8]
  Potency: inactive

## CCO/N=C(\CC)C1=C(O)CC(c2c(C)cc(C)cc2C)CC1=O (centres undefined)
[1]
  Potency: inactive
[3]
  Potency: inactive
[10]
  Potency: inactive
[4]
  Potency: inactive
[5]
  Potency: inactive
[7]
  Potency: inactive
[8]
  Potency: inactive

## S=C(SSC(=S)N1CCCCC1)N1CCCCC1
[3]
  Potency: inactive
[4]
  Potency: inactive
[5]
  Potency: 17.8 µM (active)
[7]
  Potency: 10 µM (active)

## Cc1ccccc1-n1c(Cn2cnc3c(N)ncnc32)nc2cccc(C)c2c1=O
[1]
  Potency: inactive
[2]
  Potency: inactive
[3]
  Potency: inactive
[10]
  Potency: inactive
[4]
  Potency: inactive
[5]
  Potency: inactive
[6]
  Potency: inactive
[7]
  Potency: inactive
[8]
  Potency: inactive

## COc1nn(CSP(=S)(OC)OC)c(=O)s1
[1]
  Potency: inactive
[3]
  Potency: inactive
[4]
  Potency: inactive
[5]
  Potency: inactive
[6]
  Potency: inactive
[7]
  Potency: inactive

## CC(C)[C@]12O[C@H]1[C@@H]1O[C@]13[C@]1(O[C@H]1C[C@H]1C4=C(CC[C@@]13C)C(=O)OC4)[C@@H]2O
[1]
  Potency: 0.708 µM (active)
[3]
  Potency: 0.199 µM (active)
[10]
  Potency: 0.1 µM (active)
[4]
  Potency: 0.158 µM (active)
[8]
  Potency: 0.1 µM (active)

## CCCN(CCC)c1c([N+](=O)[O-])cc(S(N)(=O)=O)cc1[N+](=O)[O-]
[1]
  Potency: 35.5 µM (active)
[6]
  Potency: inactive

## O=C(O)CCCOc1ccc(Cl)cc1Cl
[1]
  Potency: inactive
[3]
  Potency: inactive
[10]
  Potency: inactive
[4]
  Potency: inactive
[5]
  Potency: inactive
[6]
  Potency: inactive
[7]
  Potency: inactive
[8]
  Potency: inactive

## S=C(NC1CCCCC1)N1CCC(c2cnc[nH]2)CC1
[1]
  Potency: inactive
[2]
  Potency: inactive
[3]
  Potency: inactive
[10]
  Potency: inactive
[4]
  Potency: inactive
[5]
  Potency: inactive
[6]
  Potency: inactive
[7]
  Potency: inactive
[8]
  Potency: inactive

## C=CC(=O)NCNC(=O)C=C
[1]
  Potency: inactive
[2]
  Potency: inactive
[3]
  Potency: inactive
[10]
  Potency: inactive
[4]
  Potency: inactive
[5]
  Potency: inactive
[6]
  Potency: inactive
[7]
  Potency: inactive
[8]
  Potency: inactive

## CC(C)(C)C(O)C(Oc1ccc(Cl)cc1)n1cncn1 (centres undefined)
[1]
  Potency: inactive
[3]
  Potency: inactive
[10]
  Potency: inactive
[4]
  Potency: inactive
[5]
  Potency: inactive
[6]
  Potency: inactive
[8]
  Potency: inactive

## CO/C=C(/C(=O)OC)c1ccccc1Oc1cc(Oc2ccccc2C#N)ncn1
[10]
  Potency: 31.6 µM (active)
[5]
  Potency: 17.8 µM (active)
[7]
  Potency: 17.8 µM (active)

## O=C(Nc1ccccc1-c1ccc(Cl)cc1)c1cccnc1Cl
[1]
  Potency: inactive
[3]
  Potency: inactive
[10]
  Potency: inactive
[4]
  Potency: inactive
[5]
  Potency: inactive
[6]
  Potency: inactive
[8]
  Potency: inactive

## CN1CCN(c2ccc([N+](=O)[O-])c3no[n+]([O-])c23)CC1
[1]
  Potency: inactive
[3]
  Potency: inactive
[10]
  Potency: inactive
[4]
  Potency: inactive
[5]
  Potency: inactive
[6]
  Potency: inactive
[7]
  Potency: inactive
[8]
  Potency: inactive

## Cc1ccccc1-n1c(Cn2ncc3c(N)ncnc32)nc2cccc(C)c2c1=O
[1]
  Potency: inactive
[2]
  Potency: inactive
[3]
  Potency: inactive
[10]
  Potency: inactive
[4]
  Potency: inactive
[5]
  Potency: inactive
[6]
  Potency: inactive
[7]
  Potency: inactive
[8]
  Potency: inactive

## CC(C)Oc1cccc(NC(=O)c2ccccc2C(F)(F)F)c1
[9]
  Potency: 38.6 µM (active)
[3]
  Potency: inactive
[6]
  Potency: inactive
[7]
  Potency: 31.6 µM (active)

## CC(=O)NCCc1c[nH]c2ccccc12
[1]
  Potency: inactive
[3]
  Potency: inactive
[10]
  Potency: inactive
[4]
  Potency: inactive
[5]
  Potency: inactive
[6]
  Potency: inactive
[7]
  Potency: inactive
[8]
  Potency: inactive

## O=S(=O)(c1ccc(Cl)cc1)c1ccc(Cl)cc1
[1]
  Potency: inactive
[2]
  Potency: inactive
[3]
  Potency: inactive
[10]
  Potency: inactive
[4]
  Potency: inactive
[5]
  Potency: inactive
[6]
  Potency: inactive
[8]
  Potency: inactive
